Reference: PubChem BioAssay (NCATS)
Records with an inconclusive call do not appear. Calls of active or inactive are those of the source. Unless noted, calls follow the shape of the dose curve; as a rule, active = well fitted curve in the direction sought with a large enough effect; inconclusive = small, poorly fitted or top-dose-only effect, or another doubt; inactive = no such curve, though single readings can be large; an effect the other way counts as inactive or inconclusive.

Columns and labels:
[1] = molecular target: Glucocorticoid receptor (Homo sapiens) (UniProt P04150); assay: GR-EFC Redistribution (AID 451; calls by dose curve; also: potency is read from the fitted curve at half-maximal effect); conditions: CHO-K1 GR-EFC translocation, beta-gal luminescence, 2 h
Chain of Glucocorticoid receptor (Homo sapiens) (P04150 whole entry, looked up, the tested form may be a part): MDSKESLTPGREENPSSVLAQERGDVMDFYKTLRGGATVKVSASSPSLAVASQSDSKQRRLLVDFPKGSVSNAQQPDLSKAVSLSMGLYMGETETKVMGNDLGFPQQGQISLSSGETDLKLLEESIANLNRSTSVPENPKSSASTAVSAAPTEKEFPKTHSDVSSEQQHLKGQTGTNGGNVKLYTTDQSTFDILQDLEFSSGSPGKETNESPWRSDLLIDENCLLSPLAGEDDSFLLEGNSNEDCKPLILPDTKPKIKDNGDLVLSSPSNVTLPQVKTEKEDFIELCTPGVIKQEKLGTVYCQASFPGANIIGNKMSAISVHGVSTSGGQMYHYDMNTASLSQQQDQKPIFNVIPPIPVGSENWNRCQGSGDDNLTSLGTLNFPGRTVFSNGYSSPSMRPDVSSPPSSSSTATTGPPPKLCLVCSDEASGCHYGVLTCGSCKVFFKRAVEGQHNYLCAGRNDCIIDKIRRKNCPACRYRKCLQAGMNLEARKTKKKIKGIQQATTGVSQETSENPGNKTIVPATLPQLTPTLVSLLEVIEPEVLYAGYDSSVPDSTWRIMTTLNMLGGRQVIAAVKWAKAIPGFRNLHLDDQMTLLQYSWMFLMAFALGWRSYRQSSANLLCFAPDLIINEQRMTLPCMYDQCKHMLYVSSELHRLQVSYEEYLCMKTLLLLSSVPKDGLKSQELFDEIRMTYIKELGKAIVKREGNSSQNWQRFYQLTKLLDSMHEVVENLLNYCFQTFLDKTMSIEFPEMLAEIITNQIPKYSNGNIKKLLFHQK
Method in brief: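 CHO-K1 cells expressing nuclear EA and GR-ED fragments of b-gal; compounds titrated up to 46 uM final, 2 h at 37 C. GR nuclear translocation read as complemented b-gal luminescence after 1 h RT detection.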

[2] = molecular target: Guanine nucleotide-binding protein G(i) subunit alpha-1 (Homo sapiens) (UniProt P63096); assay: qHTS Assay for Inhibitors of RGS12 GoLoco Motif Activity (Green Fluorophore) (AID 879);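 also: negative values mean loss of peptide binding seen as reduced polarization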
Chain of Guanine nucleotide-binding protein G(i) subunit alpha-1 (Homo sapiens) (P63096 whole entry, looked up): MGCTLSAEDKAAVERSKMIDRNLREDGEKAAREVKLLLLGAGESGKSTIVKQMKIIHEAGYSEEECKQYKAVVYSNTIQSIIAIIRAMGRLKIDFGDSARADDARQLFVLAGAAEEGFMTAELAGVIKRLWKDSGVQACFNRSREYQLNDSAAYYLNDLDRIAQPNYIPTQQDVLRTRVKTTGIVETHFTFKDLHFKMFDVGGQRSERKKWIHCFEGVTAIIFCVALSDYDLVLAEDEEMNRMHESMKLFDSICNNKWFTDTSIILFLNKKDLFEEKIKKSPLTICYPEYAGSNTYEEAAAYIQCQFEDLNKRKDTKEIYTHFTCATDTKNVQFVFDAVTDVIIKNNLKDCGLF
Method in brief: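 A drop in FITC polarization marked displacement of the FITC-tagged RGS12 GoLoco peptide (10 nM) from Gαi1 (50 nM). Compounds were incubated 10 min at room temperature in Tris pH 7.5 buffer containing 150 mM NaCl, 0.1 mM GDP and 0.05% NP40; unlabeled peptide titration served as control.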

[3] = molecular target: Muscarinic acetylcholine receptor M1 (Rattus norvegicus) (UniProt P08482); assay: qHTS Assay for Antagonists of Acetylcholine Muscarinic M1 Receptor: Kinetic Measurement of Intracellular Calcium Response (AID 943); also: potency is read from the fitted curve at half-maximal effect; nearly all actives have a fitted effect of over 75% in size
Method in brief: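 Antagonism measured as reduction of carbachol-evoked (EC80, 100 nM final) calcium flux in rat M1-CHO cells after 10 min compound exposure. Fluo-4 signal read kinetically; ratio of maximal to basal fluorescence.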

[4] = molecular target: Pyruvate kinase (Leishmania mexicana) (UniProt Q27686); assay: qHTS Validation Assay for Inhibitors of Leishmania Mexicana Pyruvate Kinase (AID 945)
Method in brief: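 Read-out: luminescence from PKLight stop/detection reagent, data normalized to DMSO. Reaction: 0.2 nM E451W LmPYK, 0.5 mM PEP, 0.1 mM ADP, pH 7.2, 1 h room temperature.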

[5] = molecular target: Pyruvate kinase PKM (Homo sapiens) (UniProt P14618); assay: qHTS Assay for Activators of Human Muscle Pyruvate Kinase (AID 954; active = well fitted curve in the direction sought with a large enough effect, not every such curve was filed as active)
Method in brief: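 ATP production by PKM2 detected via luciferase luminescence after 1 h room-temperature reaction (0.1 nM enzyme, PEP at Km 0.5 mM, ADP 0.1 mM, pH 7.2 imidazole buffer). Inhibition scaled to no-enzyme control; activation referenced to 0.3 nM enzyme wells.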

[6] = molecular target: Alpha-galactosidase A (Homo sapiens) (UniProt P06280); assay: Counterscreen for Glucocerebrosidase Inhibitors: qHTS Assay for Human alpha-Galactosidase at pH 4.5 (AID 992)
Chain of Alpha-galactosidase A (Homo sapiens) (P06280 whole entry, looked up): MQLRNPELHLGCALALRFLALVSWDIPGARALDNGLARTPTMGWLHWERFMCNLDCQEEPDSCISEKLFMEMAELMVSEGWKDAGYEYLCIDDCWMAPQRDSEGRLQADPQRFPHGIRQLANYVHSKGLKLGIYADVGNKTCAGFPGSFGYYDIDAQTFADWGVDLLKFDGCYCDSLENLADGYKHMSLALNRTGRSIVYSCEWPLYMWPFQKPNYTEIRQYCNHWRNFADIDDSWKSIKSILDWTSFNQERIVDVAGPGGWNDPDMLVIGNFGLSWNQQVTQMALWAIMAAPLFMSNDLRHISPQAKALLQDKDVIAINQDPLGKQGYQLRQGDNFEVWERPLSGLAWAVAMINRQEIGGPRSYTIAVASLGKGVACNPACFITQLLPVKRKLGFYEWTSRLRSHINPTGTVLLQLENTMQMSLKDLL
Method in brief: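 Fluorogenic 1536-well qHTS at pH 4.5 (citrate, Tween-20): 2 nM enzyme, 80 uM 4-MU-alpha-galactoside, 20 min room temperature, NaOH/glycine stop. Titration 0.7 nM to 77 uM, data normalized to no-enzyme and full-activity controls, Hill-fitted AC50.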

[7] = molecular target: Glucocorticoid receptor (Homo sapiens) (UniProt P04150); assay: GR-GFP Redistribution (AID 450;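 active = compounds whose dose series gives a full or clear partial fitted curve of increased nuclear translocation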; also: potency is read from the fitted curve at half-maximal effect)
[8] = molecular target: Mitogen-activated protein kinase 10 (Mus musculus) (UniProt Q61831); assay: JNK3 AlphaScreen Assay (AID 530; active = well fitted curve in either direction with a large enough effect, not every such curve was filed as active;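 also: kinase came from lysate of stimulated human HepG2 cells; signal reports phosphorylation of biotinylated GST-cJun 1-79 at Ser73 with 10 µM ATP; series mostly up to about 57 µM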)
Method in brief: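 Activity was read by AlphaScreen after JNK3-containing HepG2 lysate (cytokine pre-activated) phosphorylated biotinylated GST-cJun with 10 uM ATP at room temperature. Phospho-Ser73 cJun antibody with Protein-A acceptor beads provided detection.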

[9] = molecular target: 3',5'-cyclic-AMP phosphodiesterase 4B (Homo sapiens) (UniProt Q07343); assay: qHTS Assay for Inhibitors of PDE-IV (AID 607; active = well fitted activation curve with a large enough effect in the main read-out, with a control signal flat, not every such curve was filed as active)
Chain of 3',5'-cyclic-AMP phosphodiesterase 4B (Homo sapiens) (Q07343 whole entry, looked up): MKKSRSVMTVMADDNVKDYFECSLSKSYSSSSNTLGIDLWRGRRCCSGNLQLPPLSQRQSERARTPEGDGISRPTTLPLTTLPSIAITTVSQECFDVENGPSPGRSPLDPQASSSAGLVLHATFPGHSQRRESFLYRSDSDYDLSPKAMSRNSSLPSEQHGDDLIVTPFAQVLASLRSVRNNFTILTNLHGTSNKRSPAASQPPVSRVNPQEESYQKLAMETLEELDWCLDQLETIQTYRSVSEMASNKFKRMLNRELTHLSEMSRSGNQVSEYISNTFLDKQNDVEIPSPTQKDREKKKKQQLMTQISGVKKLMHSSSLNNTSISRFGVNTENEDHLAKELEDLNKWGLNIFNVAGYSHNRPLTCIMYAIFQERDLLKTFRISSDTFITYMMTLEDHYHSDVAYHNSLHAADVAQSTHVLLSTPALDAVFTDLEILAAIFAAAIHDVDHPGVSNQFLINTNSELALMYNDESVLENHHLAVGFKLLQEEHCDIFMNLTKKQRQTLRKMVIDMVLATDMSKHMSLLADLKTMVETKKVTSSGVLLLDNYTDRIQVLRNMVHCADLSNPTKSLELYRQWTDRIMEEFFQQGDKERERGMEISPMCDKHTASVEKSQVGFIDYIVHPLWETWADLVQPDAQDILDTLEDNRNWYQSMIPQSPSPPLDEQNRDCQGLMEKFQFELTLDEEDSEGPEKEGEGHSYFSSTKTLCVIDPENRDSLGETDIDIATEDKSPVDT
Method in brief: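 Cell-based read-out of cAMP via a modified cyclic nucleotide-gated channel and membrane potential dye (535/590 nm) in HEK293 cells expressing PDE4 endogenously. Compounds tested up to 22.9 uM final; 100 uM RO 20-1724 reference.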

[10] = molecular target: Cytochrome P450 2C9 (Homo sapiens) (UniProt P11712); assay: qHTS Assay for Inhibitors and Substrates of Cytochrome P450 2C9 (AID 883); also: nearly all actives have a fitted effect of over 60% in size; also: potency is read from the fitted curve at half-maximal effect
Chain of Cytochrome P450 2C9 (Homo sapiens) (P11712 whole entry, looked up): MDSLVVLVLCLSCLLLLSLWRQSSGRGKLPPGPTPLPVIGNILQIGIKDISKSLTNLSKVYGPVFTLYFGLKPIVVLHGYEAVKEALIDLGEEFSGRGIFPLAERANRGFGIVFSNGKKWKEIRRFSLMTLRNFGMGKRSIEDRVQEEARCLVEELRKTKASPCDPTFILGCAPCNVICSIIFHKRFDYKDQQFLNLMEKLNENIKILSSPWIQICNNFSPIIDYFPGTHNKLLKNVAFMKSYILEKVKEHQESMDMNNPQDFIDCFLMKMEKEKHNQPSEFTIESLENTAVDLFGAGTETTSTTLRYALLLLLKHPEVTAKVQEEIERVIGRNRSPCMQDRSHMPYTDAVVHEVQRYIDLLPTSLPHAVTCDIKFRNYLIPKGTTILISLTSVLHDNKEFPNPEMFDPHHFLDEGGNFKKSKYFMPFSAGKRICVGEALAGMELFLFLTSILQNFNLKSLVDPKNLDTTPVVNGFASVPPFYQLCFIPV
Method in brief: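 Signal: luciferase luminescence reporting luciferin produced by CYP2C9. Conditions: 10nM enzyme, Luciferin-H 100uM at KM, 25mM KPO4, 37C, 60 min NADPH-driven reaction. Reference: 57uM sulphaphenazole as 100% inhibition.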

[11] = molecular target: Cytochrome P450 2D6 (Homo sapiens) (UniProt P10635); assay: qHTS Assay for Inhibitors and Substrates of Cytochrome P450 2D6 (AID 891); also: nearly all actives have a fitted effect of over 60% in size; also: potency is read from the fitted curve at half-maximal effect
Chain of Cytochrome P450 2D6 (Homo sapiens) (P10635 whole entry, looked up): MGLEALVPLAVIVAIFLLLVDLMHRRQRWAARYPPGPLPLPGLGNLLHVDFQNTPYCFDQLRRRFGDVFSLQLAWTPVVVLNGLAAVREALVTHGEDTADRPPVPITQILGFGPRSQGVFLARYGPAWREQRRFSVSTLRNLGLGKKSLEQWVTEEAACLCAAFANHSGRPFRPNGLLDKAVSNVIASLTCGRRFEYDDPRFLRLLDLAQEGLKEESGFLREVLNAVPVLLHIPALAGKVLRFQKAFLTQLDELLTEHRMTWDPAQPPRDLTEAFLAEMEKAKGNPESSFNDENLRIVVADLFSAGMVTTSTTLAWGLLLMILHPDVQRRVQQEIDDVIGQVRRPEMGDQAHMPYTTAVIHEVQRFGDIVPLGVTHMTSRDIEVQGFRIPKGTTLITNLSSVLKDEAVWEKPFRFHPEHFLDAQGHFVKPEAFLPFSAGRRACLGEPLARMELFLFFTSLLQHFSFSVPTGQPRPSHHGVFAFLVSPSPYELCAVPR
Method in brief: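 Luminescent read-out of luciferin formed by 5 nM human CYP2D6 demethylating 30 uM Luciferin-ME EGE (Km level) over 60 min at room temperature after NADPH regeneration addition. Data normalized to full inhibition by 1.43 uM quinidine.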

[12] = molecular target: Cytochrome P450 2C19 (Homo sapiens) (UniProt P33261); assay: qHTS Assay for Inhibitors and Substrates of Cytochrome P450 2C19 (AID 899); also: nearly all actives have a fitted effect of over 60% in size; also: potency is read from the fitted curve at half-maximal effect
Chain of Cytochrome P450 2C19 (Homo sapiens) (P33261 whole entry, looked up): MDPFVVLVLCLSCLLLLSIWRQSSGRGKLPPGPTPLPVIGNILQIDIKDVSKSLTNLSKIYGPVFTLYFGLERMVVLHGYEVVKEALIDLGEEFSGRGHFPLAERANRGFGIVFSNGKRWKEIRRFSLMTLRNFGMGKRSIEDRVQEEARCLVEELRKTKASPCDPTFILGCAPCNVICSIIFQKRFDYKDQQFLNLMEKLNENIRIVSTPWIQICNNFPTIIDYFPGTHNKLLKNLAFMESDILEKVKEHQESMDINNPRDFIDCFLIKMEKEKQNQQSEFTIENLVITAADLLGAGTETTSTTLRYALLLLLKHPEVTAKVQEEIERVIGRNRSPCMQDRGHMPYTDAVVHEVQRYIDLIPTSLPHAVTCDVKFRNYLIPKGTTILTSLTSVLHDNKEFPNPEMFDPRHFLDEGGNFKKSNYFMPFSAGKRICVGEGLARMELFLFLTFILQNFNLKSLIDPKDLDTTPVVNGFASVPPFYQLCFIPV
Method in brief: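 Signal comes from luciferase acting on luciferin released by CYP2C19-mediated hydroxylation of Luciferin-H EGE, 10uM (KM). Assay mix: 5nM enzyme, 50mM KPO4; 60 min at 37C with NADPH regeneration. Data normalized against 57uM ketoconazole.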

[13] = qHTS Assay for Identification of Small Molecule Agonists for Hypoxia Response Element Signaling Pathway (AID 914; active = well fitted activation curve with a large enough effect in the signal ratio, with a control signal flat, not every such curve was filed as active; the % refers to the signal ratio; also: potency is read from the fitted curve at half-maximal effect); conditions: ME-180 (cervical carcinoma) HRE-bla reporter, beta-lactamase ratio, CoCl2, 17 h; activation: stronger effect = higher value
Method in brief: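 qHTS titration; ME-180 HRE-bla cells; EC50 CoCl2 co-treatment, 17 h at 37 degrees Celsius; CCF4 dye, ex 405nm, em 460nm and 530nm; %Activity from ratio; AC50.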

[14] = molecular target: Cytochrome P450 3A4 (Homo sapiens) (UniProt P08684); assay: qHTS Assay for Inhibitors and Substrates of Cytochrome P450 3A4 (AID 884); also: potency is read from the fitted curve at half-maximal effect; nearly all actives have a fitted effect of over 50% in size
Chain of Cytochrome P450 3A4 (Homo sapiens) (P08684 whole entry, looked up): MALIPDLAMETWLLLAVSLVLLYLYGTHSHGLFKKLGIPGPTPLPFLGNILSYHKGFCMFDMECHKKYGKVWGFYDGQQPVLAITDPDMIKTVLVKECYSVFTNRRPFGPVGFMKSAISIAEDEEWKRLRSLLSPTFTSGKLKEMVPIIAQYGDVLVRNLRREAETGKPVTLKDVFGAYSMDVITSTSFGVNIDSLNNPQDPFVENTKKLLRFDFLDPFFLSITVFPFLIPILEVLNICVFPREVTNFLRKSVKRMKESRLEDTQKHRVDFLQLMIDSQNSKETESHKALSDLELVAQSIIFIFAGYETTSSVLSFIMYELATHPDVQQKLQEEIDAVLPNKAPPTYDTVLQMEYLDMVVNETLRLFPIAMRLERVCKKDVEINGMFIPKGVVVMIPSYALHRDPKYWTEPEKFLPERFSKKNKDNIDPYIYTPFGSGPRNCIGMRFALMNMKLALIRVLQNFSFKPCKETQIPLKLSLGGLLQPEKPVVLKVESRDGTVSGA
Method in brief: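 Luminescent readout of luciferin produced by CYP3A4 (20 nM) dealkylation of Luciferin-PPXE, 25 uM (its KM). NADPH-driven reaction ran 60 min at RT after 10 min compound preincubation; data scaled to 57 uM ketoconazole as 100% inhibition.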

[15] = molecular target: Cytochrome P450 3A4 (Homo sapiens) (UniProt P08684); assay: qHTS Assay for Activators of Cytochrome P450 3A4 (AID 885); also: nearly all actives have a fitted effect of over 65% in size
Method in brief: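 Luminescent readout of luciferin formed from 25 uM Luciferin-PPXE (KM level) by 20 nM CYP3A4 in 200 mM KPO4, with 60 min NADPH-driven reaction at room temperature after 10 min compound exposure. Ketoconazole (57 uM) defined 100% inhibition.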

[16] = molecular target: DNA dC->dU-editing enzyme APOBEC-3G (Homo sapiens) (UniProt Q9HC16); assay: qHTS for inhibitors of Vif-A3G interactions: Validation (AID 588379)
Chain of DNA dC->dU-editing enzyme APOBEC-3G (Homo sapiens) (Q9HC16 whole entry, looked up): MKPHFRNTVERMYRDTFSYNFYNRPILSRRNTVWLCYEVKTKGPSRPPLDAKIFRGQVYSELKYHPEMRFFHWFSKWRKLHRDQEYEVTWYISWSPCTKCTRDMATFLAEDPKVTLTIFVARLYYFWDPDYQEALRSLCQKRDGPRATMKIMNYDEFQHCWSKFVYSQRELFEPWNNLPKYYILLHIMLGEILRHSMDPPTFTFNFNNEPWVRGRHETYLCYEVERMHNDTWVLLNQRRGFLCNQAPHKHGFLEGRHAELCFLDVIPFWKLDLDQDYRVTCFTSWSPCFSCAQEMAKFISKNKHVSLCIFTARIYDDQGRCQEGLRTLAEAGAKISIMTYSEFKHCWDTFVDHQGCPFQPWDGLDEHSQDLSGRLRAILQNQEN
Method in brief: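 Yellow fluorescence (Ex 488, Em 500-530) of Vif-coexpressing HeLa A3G-eYFP cells, scanned by Acumen cytometer, reports blocked A3G degradation. Cells plated at 700/well overnight at 37 deg C before compound addition, then a further overnight compound incubation at 37 deg C.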

Measured: Potency

COC(=O)C1=C(C)NC(C)=C(C(=O)OCCN(C)Cc2ccccc2)[C@@H]1c1cccc([N+](=O)[O-])c1
active: [3] 3.16 µM
inactive: [1] > 46 µM | [2] | [4] | [5] | [6]

Cc1ccccc1N1C(=O)CC(Sc2nnc(-c3ccccc3)o2)C1=O (configuration not stated)
inactive: [7] > 20.6 µM

C[C@@H]1O[C@@H](OC[C@@H]2O[C@@H](Oc3c(-c4ccc(O)c(O)c4)oc4cc(O)cc(O)c4c3=O)[C@H](O)[C@H](O)[C@@H]2O)[C@H](O)[C@H](O)[C@@H]1O
inactive: [7] > 46 µM | [1] > 46 µM | [8] | [9] | [10] | [11] | [12]

CC1(C)Cc2c(C#N)c(NCc3ccco3)nc(-c3ccco3)c2CO1
active: [13] 2 µM
inactive: [7] > 20.6 µM

COc1ccc(C(=O)[C@H]2[C@H]3[C@@H](C(=O)[C@@H]4OC[C@H]3O4)[C@H]3C=Cc4ccccc4N32)c(OC)c1
inactive: [7] > 46 µM | [1] > 46 µM | [8] | [9] | [11]

COc1ccc(-c2coc3ccc(O[C@@H]4O[C@@H](COC(C)=O)[C@@H](OC(C)=O)[C@@H](OC(C)=O)[C@H]4OC(C)=O)c(OC(C)=O)c3c2=O)cc1
inactive: [7] > 46 µM | [1] > 46 µM | [10] | [11]

CC(=O)OC[C@@H]1O[C@@H](Oc2cc(OC(C)=O)c3c(=O)cc(-c4ccc(OC(C)=O)c(OC(C)=O)c4)oc3c2)[C@H](OC(C)=O)[C@H](OC(C)=O)[C@@H]1OC(C)=O
inactive: [7] > 46 µM | [1] > 46 µM | [8] | [10] | [11]

O=C(Nc1ccc(N2CCN(C(=O)c3ccccc3)CC2)c(Cl)c1)c1ccc(Br)o1
inactive: [7] > 20.6 µM

O=C1C[C@H](c2ccccc2)Oc2cc(O)cc(O)c21
inactive: [7] > 46 µM | [1] > 46 µM | [8] | [9] | [15] | [16]
active: [10] 12.6 µM | [14] 12.6 µM | [11] 20 µM | [12] 0.631 µM

Cc1ccc(C2C3CN(C(C)C)CC=C3C(C#N)=C(N)C2(C#N)C#N)cc1 (configuration not stated)
inactive: [7] > 20.6 µM

C=C[C@@](C)(O)CC[C@H]1[C@]2(C)CCCC(C)(C)[C@H]2CC[C@]1(C)O
active: [12] 2 µM
inactive: [7] > 46 µM | [1] > 46 µM | [8] | [11]
